The record followed here is PubChem BioAssay (EPA / NIEHS).

The source made the active and inactive calls. How the source made its calls: active means hit-call score of the fitted dose curve at least 0.9, where 1 is the maximum; inactive means score below 0.9.

Read-out in this experiment: Collagen III, COL3A1 (gene 1281)
The experiment in a line: BSK_hDFCGF_CollagenIII: BioMAP Diversity Plus: hDFCGF Assay for Collagen III Biomarker Activity (AID 2283056). The settings on record: primary human foreskin fibroblasts; actives raise or lower the signal. The procedure: BSK_hDFCGF is a cell-based, multiplexed-readout assay that uses foreskin fibroblast, a human skin primary cell, with measurements taken at 24 hours after chemical dosing in a 96-well plate.BSK_hDFCGF_CollagenIII is an assay component measured in the BSK_hDFCGF assay. It measures Collagen antibody related to regulation of gene expression using ELISA technology.Data from the assay component BSK_hDFCGF_CollagenIII was analyzed into 1 assay endpoint. This assay endpoint, BSK_hDFCGF_CollagenIII, was analyzed with bidirectional fitting relative to DMSO as the negative control and baseline of activity. Using a type of binding reporter, gain or loss-of-signal activity can be used to understand changes in the signaling as they relate to the gene COL3A1. Furthermore, this assay endpoint can be referred to as a primary readout, because this assay has produced multiple assay endpoints where this one serves a signaling function. To generalize the intended target to other relatable targets, this assay endpoint is annotated to the cell adhesion molecules intended target family, where the subfamily is collagen.
The levels of cell surface (or secreted, indicated by the prefix "s") biomarker endpoints were measured by ELISA. Overt cytotoxicity to cells in confluent adherent cultures (all systems other than the BT system) was assessed by measuring total protein levels using sulforhodamine B (SRB) staining in parallel cultures at the time of biomarker measurements, indicated as SRB endpoints. For proliferation assays for adherent cell types, individual cell types are cultured at sub-confluence and relative cell numbers quantified by SRB staining at time points optimized for each system (48 h: 3C and CASM3C systems; 72 h: BT and HDF3CGF systems; 96 h: SAg system). SRB was performed by staining cells with 0.1% SRB after fixation with 10% TCA and reading wells at 560 nm.Viability and proliferation of PBMC (T cells) was quantified by Alamar Blue reduction for the SAg and BT systems. For PBMC viability (referred to as PBMC Cytotoxicity within the assay endpoint names), cells were plated (75,000/well in a 96-well plate) and then chemical samples added for 1 h before addition of activators, SEB and TSST-1 (20 ng/mL final concentration each). Cells were incubated for 90 h. Then, Alamar Blue (20 uL/well) (Invitrogen, Cat DAL1100) was added for 6 h, and the plates were read with a fluorescence microplate reader at 546/580 nm (excitation/emission). For PBMC proliferation, cells were plated and activated as above but incubated for only 16 h prior to addition of Alamar Blue. Plates were read after 6 h.
For the compound `O=C(O)C(F)(F)C(F)(F)C(F)(F)C(F)(F)C(F)(F)C(F)(F)F`, the result was inactive.
Regarding `Nc1cccc2ccccc12`, the concentration at half-maximal activity (AC50) is 27.1 µM (active).
As for `CC1(C)Cc2cccc(O)c2O1`, the outcome was inactive.
On to `ClC1=C(Cl)[C@]2(Cl)[C@H]3[C@H]([C@H]4C=C[C@H]3C4)[C@@]1(Cl)C2(Cl)Cl`, for which the AC50 was 4.4 µM (active).
As to `CC(C)(C)c1cc(O)ccc1O`, the AC50 was 5.6 µM (active).
In the case of `CCCCCCCCc1ccc(O)cc1`, the half-maximal activity concentration (AC50) was 20.1 µM (active).
For the compound `O=S(=O)(c1ccc(Cl)cc1)c1ccc(Cl)cc1`, the outcome was inactive.
`O=Cc1cccc(Oc2ccccc2)c1`: the outcome was inactive.
In the case of `Oc1ccc(-c2ccccc2)cc1`, the result was inactive.
Same read-out and setting: as for `O=C(O)CCC(F)(C(F)(F)F)C(F)(F)F`, the entry is “inactive”.
Consider `O=C(OC1CCCCC1)c1ccccc1C(=O)OC1CCCCC1`, for which the half-maximal activity concentration (AC50) was 5.33 µM (active).
For the compound `CCSC(C)CC1CC(=O)C(C(CC)=NOC/C=C/Cl)=C(O)C1` (stereo not given), the outcome was inactive.
On the same count and under the same terms, as for `COP(=S)(OC)Oc1ccc(S(=O)(=O)N(C)C)cc1`, the entry is “inactive”.
Same read-out and setting: as for `Nc1ccc(-c2ccc(N)c(Cl)c2)cc1Cl`, the entry is “inactive”; as for `OCc1ccco1`, “inactive”.
Consider `CC(C)(C)CC(C)(C)c1ccc(O)cc1`, for which the AC50 is 8.27 µM (active).
In the case of `CC(C)c1ccc(CO)cc1`, the outcome was inactive.
As to `CCC(=O)C(CC(C)N(C)C)(c1ccccc1)c1ccccc1` (stereo not given), the outcome was inactive.
For `ClC1(Cl)C2(Cl)C3(Cl)C4(Cl)C(Cl)(Cl)C5(Cl)C3(Cl)C1(Cl)C5(Cl)C24Cl` (stereo not given), the result was inactive.
For the compound `CCC(C)(C)c1ccc(O)c(C(C)(C)CC)c1`, the half-maximal activity concentration (AC50) was 7.28 µM (active).
Regarding `ClC(Cl)=C(Cl)C(Cl)=C(Cl)Cl`, the AC50 is 20 µM (active).
In the case of `O=[N+]([O-])c1ccc(O)c([N+](=O)[O-])c1`, the outcome was inactive.
For the compound `COP(=S)(OC)Oc1ccc(Sc2ccc(OP(=S)(OC)OC)cc2)cc1`, the outcome was inactive.
Take `CCN1CCC2(CC1)COc1cc3c(cc12)N(C(=O)c1ccc(-c2ccc(-c4nnc(C)o4)cc2C)cc1)CC3`: the AC50 was 9.42 µM (active).
In the case of `CCOP(=S)(OCC)SCCS(=O)(=O)CC`, the result was inactive.
As to `COC(=O)Cc1ccccc1`, the result was inactive.
`Cn1sc(Cl)cc1=O`: the concentration at half-maximal activity (AC50) was 33.6 µM (active).
Regarding `CCOP(=S)(OCC)Oc1nc(Cl)c(Cl)cc1Cl`, the AC50 was 9.2 µM (active).
On the same count and under the same terms, as for `O=C(Nc1ccc2[nH]ccc2c1)c1cc2cc(F)ccc2n1Cc1cccc(F)c1`, the figure is 1.93 µM (active); as for `CC(=O)[O][Hg][c]1ccccc1`, 0.279 µM (active).
On to `C=CC(=O)OCCCCCC(C)C`, for which the outcome was inactive.
With `NC(=O)O`, the outcome was inactive.
As to `CCOP(=S)(OCC)SCSP(=S)(OCC)OCC`, the concentration at half-maximal activity (AC50) is 10 µM (active).
With `C(=NC1CCCCC1)=NC1CCCCC1`, the AC50 is 33.2 µM (active).
Regarding `O=[N+]([O-])c1ccc2c3c(cccc13)CC2`, the result was inactive.
Consider `COP(=S)(OC)Oc1c(Cl)cc(C)cc1Cl`, for which the AC50 was 13.2 µM (active).
With `C[C@]12CCC(=O)C[C@@H]1CC[C@@H]1[C@@H]2CC[C@]2(C)[C@@H](O)CC[C@@H]12`, the outcome was inactive.
As for `CC(C)(OO)c1ccccc1`, the AC50 is 20 µM (active).
Consider `BrCCBr`, for which the result was inactive.
Regarding `CCOP(=S)(OCC)Oc1ccc(S(C)=O)cc1` (stereo not given), the result was inactive.
